# Compound activity: PubChem BioAssay, National Center for Advancing Translational Sciences (NCATS)
# ALDH1A1 block – qHTS Assay for Inhibitors of Aldehyde Dehydrogenase 1 (ALDH1A1); Purified ALDH1A1, NADH fluorescence, propionaldehyde substrate; Potency, µM (top dose mostly 75.3 µM), for the others: top-dose activity, negative = inhibition, usual class: inhibitors; hit rate 7.3% among 220,000; Aldehyde dehydrogenase 1A1 (Homo sapiens), P00352;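 note: potency is the fitted concentration of half-maximal effect; plate controls were no enzyme wells and a reference inhibitor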
# LMNA splice mod – qHTS Assay for Modulators of Lamin A Splicing | HeLa LMNA splicing GFP/RFP minigene ratio, 48 h | Potency, µM (titrated, usually from 46.1 µM), inactives show at the highest dose ratio change, negative = inhibition, actives largely listed as inhibitors | hit rate 0.01% among 200,000 | AID 1487, 2009; active = well fitted inhibition curve with a large enough effect in the signal ratio, with a control signal flat, not every such curve was filed as active; inconclusive = small, poorly fitted or top-dose-only effect, or effect the other way, or a change in a side signal; the % refers to the signal ratio; note: potency is the fitted concentration of half-maximal effect
#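 S3 HeLa stable clones carrying a lamin A-EGFP splicing minigene plus DsRed2 were seeded at 600 cells/well in Opti-MEM with 2% FBS, pin-dosed and incubated 48 h at 37°C. Acumen cytometry (488 nm) gave the GFP/RFP total-intensity ratio.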
# PNC inhibitor – High Content Assay for Compounds that inhibit the Assembly of the Perinucleolar Compartment; PC3M PTB-GFP, PNC prevalence imaging, 16 h; active compounds read low; activity change (PNC), negative = inhibition, % at 10 µM; hit rate 3.1% among 140,000; AID 2417, 2010;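 active = readout at or below -70, meaning at least 70% loss of cells showing the perinucleolar compartment, a nuclear body marking cancer cells; inconclusive = readout between -30 and a set limit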;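 note: plate controls were DMSO wells for no effect and camptothecin positive control wells for full effect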
#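 Compounds are pinned in duplicate onto adhered PC3M cells stably expressing GFP-tagged PTB and incubated 16 h at 37 C. Cells are then fixed, nuclei stained with Hoechst, and PNC-positive cells counted.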
# HPGD inh – qHTS Assay for Inhibitors of HPGD (15-Hydroxyprostaglandin Dehydrogenase) | 15-hydroxyprostaglandin dehydrogenase [NAD(+)] (Homo sapiens), P15428 | purified HPGD, NADH fluorescence kinetic, PGE2 substrate | Potency, µM, inactives show at the top dose activity change, negative = inhibition, most hits filed as inhibitors | hit rate 4.3% among 150,000; note: potency is the fitted concentration of half-maximal effect
# Target sequence (P15428 whole entry, looked up): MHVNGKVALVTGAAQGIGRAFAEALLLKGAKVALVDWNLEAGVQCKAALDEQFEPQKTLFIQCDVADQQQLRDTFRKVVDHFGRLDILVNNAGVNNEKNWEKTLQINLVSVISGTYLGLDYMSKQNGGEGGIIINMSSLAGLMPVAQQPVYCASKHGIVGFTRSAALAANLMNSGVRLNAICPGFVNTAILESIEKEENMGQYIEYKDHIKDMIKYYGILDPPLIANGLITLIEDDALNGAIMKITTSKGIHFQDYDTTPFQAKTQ
#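 20 nM HPGD preincubated 15 min at room temperature with compound in 50 mM Tris-HCl pH 8, 0.01% Tween 20. Started with 1 mM NAD+ and 30 uM prostaglandin E2; NADH fluorescence (360/450 nm) read 5 times over 30-s intervals, last minus first.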
# IMPase inh – qHTS Assay for Identifying the Cell-Membrane Permeable IMPase Inhibitors; Inositol monophosphatase 1 (Rattus norvegicus), P97697; CHO-M1 cells, IP1 accumulation, HTRF TR-FRET ratio; inhibition (IP1 accumulation), % at 46.1 µM; 120,000 tested, under 10 active; active = well fitted curve in the direction sought with a large enough effect in the signal ratio, not every such curve was filed as active; inconclusive = small, poorly fitted or top-dose-only effect, or a change in a side signal; inactive = no such curve, though single readings can be large or run the other way; the % refers to the signal ratio;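 note: cells stimulated with carbachol in lithium chloride buffer; plate controls were DMSO basal wells for no effect and reference inhibitor wells for full effect; higher means more IMPase inhibition seen as more IP1 and lower FRET ratio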
# Target sequence (P97697 whole entry, looked up): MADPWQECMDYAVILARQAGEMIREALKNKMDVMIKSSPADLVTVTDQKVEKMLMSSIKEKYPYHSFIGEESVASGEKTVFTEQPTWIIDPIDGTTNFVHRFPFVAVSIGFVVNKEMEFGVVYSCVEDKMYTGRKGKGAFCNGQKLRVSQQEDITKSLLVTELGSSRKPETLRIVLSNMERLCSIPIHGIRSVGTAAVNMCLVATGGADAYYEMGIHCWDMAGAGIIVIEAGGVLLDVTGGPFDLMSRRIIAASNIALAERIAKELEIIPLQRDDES
#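 CHO-M1 cells (CHO stably expressing M1 receptor), compound up to 46 uM final, stimulated with carbachol (50 uM as added) in buffer with 50mM LiCl, pH 7.4, 30 min at 37C. Cytosolic IP1 read by TR-FRET; AC50 from Hill fits.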
# Luc counter – Counterscreen for Luciferase (Kinase-Glo TM) Inhibition. hit rate 0.28% among 200,000. Kinase-Glo luciferase, ATP luminescence, 8 min. Potency, µM (titrated, usually from 38.3 µM), for the others: top-dose activity change, negative = inhibition, hits mostly inhibitors. Luciferin 4-monooxygenase (Photuris pensylvanica), Q27757. AID 1379, 2008; active = well fitted inhibition curve with a large enough effect; inconclusive = small, poorly fitted or top-dose-only effect; note: potency is the fitted concentration of half-maximal effect; nearly all actives have a fitted effect of over 60% in size
#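 Light output from Kinase-Glo luciferase with luciferin and 10 uM ATP in 50 mM imidazole pH 7.2, KCl, MgCl2, Tween 20, BSA; compound pin-delivered, 8-min ambient incubation, then luminescence read.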
# The depositor's hits bear a star; u = inconclusive; x = no result shown; [ ] = dose if it differs, or a comment. In the library only some 10% were active in any assay of this set; here they are far more common. Unless noted, calls come from the whole dose curve; as a rule, active = well fitted inhibition curve with a large enough effect (not every such curve was filed as active); inconclusive = small, poorly fitted or top-dose-only effect, or another doubt; inactive = no such curve, though single readings can be large or run the other way. Unless noted, % is set by controls: 0 for no effect and ±100 for the full control effect.
SMILES,ALDH1A1 block,LMNA splice mod,PNC inhibitor,HPGD inh,IMPase inh,Luc counter
Cc1cnc(C)c(N2CCC(C(=O)NCc3cccs3)CC2)n1,21%,-1%,-127*,-12%,-3,0%
CCc1ccc(C2CC(=O)N3CN(c4ccccc4)CSC3=C2C#N)cc1 (stereo not given),10µM*,2%,32,7.9µM*,-3,-4%
CC(C#N)On1c(SC(C)C#N)nc2ccccc2c1=O (stereo not given),16µM*,13%,-1,-7%,-1,1%
C=CC1CN2CCC1CC2[C@@H](O)c1ccnc2ccc(OC)cc12 (stereo not given in full),x,x,x,x,x,2%[39.9 µM]
COc1ccc(N(Cc2nnc3n2CCCCC3)C(=O)Nc2ccc(Cl)cc2)cc1Cl,x,20%[46 µM],x,x,x,x
COc1ccc(CCNC(=O)CCCN2C(=O)c3ccccc3C2=O)cc1,14µM*,x,x,x,x,-2%
O=[N+]([O-])C(/C=C(\Cl)[N+](=O)[O-])=C(N1CCCCC1)N1CCCCC1,14µM*,x,x,x,x,-1%
Cc1nn(-c2ccccc2)c(Cl)c1C(=O)Nc1nnc(C2CCCCC2)s1,4µM*,u,u,-7%,1,1%
COc1ccc(-n2c(=O)/c(=C\c3cccs3)s/c2=C(/C#N)C(=O)N2CCN(C)CC2)cc1,7.1µM*,x,x,x,x,-4%
O=S(=O)(C[C@H](O)C(Cl)(Cl)Cl)NNc1ccccc1,10%[13.5 µM],x,x,-9%,x,-2%[7.66 µM]
c1ccc2c(N3CCNCC3)nc(-c3ccoc3)nc2c1,-3%,u,x,-7%,x,-1%
Cc1ccc(NC(=O)Cn2cnc3c(oc4nc5c(cc43)COC(C)(C)C5)c2=O)cc1,-4%,-5%,-84*,-4%,x,-2%
CCCn1nc(C(=O)Nc2cccc(C(=O)OC)c2)c2ccccc2c1=O,4.5µM*,u,10,-12%,12,-2%
CCOC(=O)CC1=NN(c2ccccc2)C(=O)/C1=C\c1ccc(N(C)C)cc1,5µM*,-11%,31,-26%,x,-14%
C=CCON1C(=O)c2ccccc2C1=O,u,10%,-111*,-21%,1,3%
CCCCn1c(Cc2ccccc2)n[nH]c1=S,14µM*,-12%,44,u,3,9%
COc1ccc(CN(Cc2ccco2)c2cnc(S(C)(=O)=O)nc2C(=O)Nc2ccc(C)c(C)c2)cc1,x,-6%[46 µM],x,x,x,x
CC(C)CO/N=C1/C[C@@H](O)[C@@H](O)[C@@H]2[C@H]3C(=O)N(c4ccc(F)cc4F)C(=O)[C@@H]3CC[C@@H]12,-3%[13.5 µM],x,x,x,x,x
O=c1c2c3c(sc2nnn1Cc1ccc(F)cc1)CCCC3,x,-19%[46 µM],x,x,x,x
CC(C)CCNC(=O)c1nnc(Cc2ccc(Cl)cc2)o1,12%,1%,-110*,-4%,1,0%
CCCC(C(=O)NC1CCCC1)N(Cc1ccc2c(c1)OCO2)C(=O)c1snc(C(N)=O)c1N (stereo not given),13µM*,-1%,0,-16%,7,-2%
O=C(CCC(=O)N1Cc2ccccc2Oc2ncccc21)NCc1cccc(Cl)c1,x,-3%[46 µM],x,x,x,x
CCOc1cc(S(=O)(=O)N2CCCCC2)ccc1Cl,22µM*,9%,u,-13%,10,-3%
c1ccc(Cn2nnc3c(NCCN4CCOCC4)ncnc32)cc1,u,9%,-14,-26%,-1,-7%
O=c1c2c(nc3nc(COc4ccccc4)[nH]n13)CCC2,3%,-9%,-110*,-3%,6,-1%
SMILES,ALDH1A1 block,LMNA splice mod,PNC inhibitor,HPGD inh,IMPase inh,Luc counter
Cc1ccc(-n2cc(CN3CCN(Cc4nccn4C)CC3)c(-c3ccc(F)cc3)n2)cc1,25µM*,x,x,x,x,-2%
CC(C)c1ccc(/C=C(\C#N)c2nc(-c3ccc(O)cc3)cs2)cc1,x,x,x,x,9,x
O=C(NCc1cccnc1)c1ccccc1-c1nc(-c2ccccc2)no1,20µM*,x,x,x,x,-14%
CN1CCN(C(=O)c2cc(-c3ccco3)on2)CC1,-5%,6%,33,32µM*,-1,-4%
Cc1cccc(Nc2n[nH]c(=S)s2)c1C,3.5µM*,10%,-20,10µM*,-12,-3%
CCOc1ccccc1CNC(=O)c1sc2ncccc2c1-n1cccc1,x,0%[46 µM],x,x,x,x
O=C(Nc1nccs1)c1ccc(-c2ccc(Cl)cc2)o1,-12%,-6%[46 µM],x,x,x,-7%
COc1ccc(NC(=O)Nc2cc(C)ccc2OC)cc1,-15%,4%,-82*,-16%,5,u
CC(=O)N1CCN(c2ccc(NC(=O)c3ccc(N4CCCC4)c([N+](=O)[O-])c3)cc2Cl)CC1,7.9µM*,1%,u,-5%,-4,5%
CCC1(C)Cc2nc3sc(C(=O)O)c(N)c3cc2CO1 (stereo not given),22µM*,-5%,-4,-18%,-6,-2%
COc1cc(/C=C2\SC(=N)N(c3ccc(F)cc3)C2=O)ccc1O,0%,u,x,x,x,0%
O=C(NCc1ccccc1)c1ccc(Cc2nc3ccccc3[nH]2)cc1,9%,x,x,-4%,x,-2%
CCS(=O)(=O)c1ccc2oc(SCC(=O)NC3CCCC(C)C3C)nc2c1 (stereo not given),3%,-20%,u,32µM*,3,0%
CC(C)CC(=O)NNC(=S)Nc1ccc(S(N)(=O)=O)cc1,11µM*,x,x,x,x,-2%
Cc1cccc(N2CCN(C(=O)CN3CCOc4ccccc43)CC2C)c1 (stereo not given),u,3%,6,0%,11,-2%
CCOc1ccc(N(C(=O)Cn2nnc3ccccc32)C(C(=O)NC(C)(C)CC)c2cccn2C)cc1 (stereo not given),0%,-9%,26,-8%,-1,2%
Cc1c(NS(=O)(=O)c2ccccc2)cc(Cl)c(O)c1C,22µM*,22%,-8,32µM*,-3,1%
CCCC[S@@](=N)(=O)CC[C@@H](N)C(=O)O,x,x,x,x,7,x
C=C1CCC2[C@](C)(CO)C(O)CC[C@]2(C)C1C/C=C1/C(=O)OCC1O (stereo not given in full),8%,u,x,-6%,x,-1%
COC(=O)[C@@]1(Cc2ccccc2)[C@H]2c3cc(C(=O)N4CCCC4)n(CCO)c3C[C@H]2CN1C(=O)c1ccccc1,1%,x,x,-11%,x,-3%
Cc1cccc2sc(NC(=O)[C@H](C)N3C(=O)C4CC=CCC4C3=O)nc12 (stereo not given in full),14µM*,x,x,x,x,x
COc1cc(NC(=O)c2ccc3c(=O)n(Cc4ccco4)c(=S)[nH]c3c2)cc(OC)c1OC,1.3µM*,u,-15,-11%,3,-3%
C/C(=N\NC(=O)c1ccccc1[N+](=O)[O-])c1ccc(Br)s1,3%,11%[46 µM],x,x,x,2%
